The structures appear in SMILES notation. Among all 2,400 compounds or so, about 2,200 (92%) were called active. The set was probably picked from earlier hits. This is one part of the list. Values without a mark were called inactive.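 Rule for the calls: active = mean inhibition over triplicate runs exceeds the cutoff derived for the earlier primary screen (cut at about 25% in these data); inactive = the rest.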

In this assay the target is Platelet-activating factor acetylhydrolase IB subunit alpha2 (Homo sapiens) (UniProt P68402). As to the kind of experiment: PAFAH1B2 inhibitors, confirmation, biochemical, fluorescence polarization, FP-rhodamine probe, triplicate (AID 493034).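 Note: 0% = enzyme with DMSO and 100% = wells lacking PAFAH1B2 protein; inhibitors lower polarization by leaving the probe unbound.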 Conditions: recombinant PAFAH1B2, FP-rhodamine probe fluorescence polarization; at 3.39 µM; hits give high values. On the technique in general: Fluorescence polarisation rises when a labelled molecule tumbles more slowly, as on binding a larger partner.
Platelet-activating factor acetylhydrolase IB subunit alpha2 (Homo sapiens), sequence (P68402 whole entry, looked up): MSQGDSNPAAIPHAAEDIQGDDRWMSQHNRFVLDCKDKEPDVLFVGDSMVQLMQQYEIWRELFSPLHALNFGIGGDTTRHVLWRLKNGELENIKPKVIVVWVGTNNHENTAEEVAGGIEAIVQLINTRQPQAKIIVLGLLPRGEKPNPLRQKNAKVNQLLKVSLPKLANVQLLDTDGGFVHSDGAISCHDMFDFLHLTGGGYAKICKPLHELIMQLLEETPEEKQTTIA
By inhibition is commonly meant the percentage by which the read-out fell short of the control. In the case of `CC1(c2ccc(Cl)cc2)NC(=S)N2C1NC(=S)N2c1ccccc1` (stereo not drawn), the inhibition is 18.1%.

Regarding `O=S(=O)(Oc1ccccc1N1CCCCC1)c1ccccc1`, the inhibition was 14.5%. On to `CCc1ccc(C2CC(c3ccc(Cl)cc3)n3nc(N)nc3N2)cc1` (stereo not drawn), for which the inhibition was 30.1% (active). For `O=C(NNS(=O)(=O)c1cccc(Cl)c1)c1cc(-c2ccc(F)cc2)nc2ccccc12` the value was 48.9% (active).

Take `O=S(=O)(NCc1ccc(Cl)cc1)c1ccc(Cl)nc1`: the inhibition was 22.4%.

Take `CN(C)C(=O)NC1CCCCCCCCCCC1`: the inhibition is 22.7%. For `CCCCOc1ccc(S(=O)(=O)NC(=O)NCc2ccc(OCCC)cc2)cc1` the value was 32.1% (active). For `O=C(C[C@H]1C/C=C/CC[C@H](Cc2ccc(F)cc2)C(=O)O[C@H](c2ccccc2)CNC1=O)NCCO` the value was 23.6%. As for `Cc1noc(NS(=O)(=O)c2ccc(NC(=O)CC34CC5CC(CC(Br)(C5)C3)C4)cc2)c1C`, the figure is 30.9% (active); as for `O=C(Oc1ccc(-c2ccccc2)cc1)c1ccco1`, 23.7%; as for `C[C@@H]1COC(=O)[C@H](Cc2ccc(F)cc2)C/C=C\C[C@@H](CC(=O)NCCO)C(=O)N1`, 22.3%.

As to `COc1ccc([N+](=O)[O-])cc1N(CC(=O)NCCSc1ccc(C)cc1)S(C)(=O)=O`, the inhibition is 22.5%. As for `N=c1c(S(=O)(=O)c2ccc(Br)cc2)cc2c(=O)n3ccccc3nc2n1CCN1CCOCC1`, the figure is 22.9%. As for `CCC(=O)Nc1cc(C)c(NC(=O)C23CC4CC(CC(C4)C2)C3)cn1`, the figure is 22.1%; as for `CCOC(=O)C(CC(=O)O)=C(c1ccccc1)c1ccccc1`, 17.7%; as for `O=C(O)c1[nH]c2ccc(Br)cc2c1CCN1C(=O)c2cccc([N+](=O)[O-])c2C1=O`, 41.5% (active). As for `O=C(C[C@@H]1C/C=C\C[C@@H](Cc2ccc(F)cc2)C(=O)OC[C@@H]2CCCN2C1=O)NCCO`, the figure is 26.9% (active); as for `O=C(N/N=C/c1cc([N+](=O)[O-])ccc1O)Nc1ccccc1`, 16.1%. As for `CC(C)c1ccc(-c2nc(N3CCOCC3)[nH]c(=O)c2C#N)cc1`, the inhibition was 23.2%. As for `O=C(NNS(=O)(=O)c1ccc(Cl)cc1)c1cc(-c2ccccc2)nc2ccccc12`, the figure is 54.4% (active). Regarding `Cc1ccc(S(=O)(=O)N2CCCCC2)cc1C(=O)OCC(=O)N1c2ccccc2NC(=O)C1(C)C`, the inhibition was 23.6%. As for `O=C(N/N=C/c1cc([N+](=O)[O-])ccc1O)NC12CC3CC(CC(C3)C1)C2`, the figure is 79.6% (active).

With `NC1=NC(=O)/C(=C/c2cn(CCC(=O)O)nc2-c2ccc(Cl)cc2)S1`, the inhibition is 24.1% (active).

These data come from PubChem BioAssay AID493034 (The Scripps Research Institute Molecular Screening Center, 2011).
